Screens: PubChem, several laboratories
SMARCA2 act – SMARCA2 (BRM) function activators, primary screen, cell-based, luminescence, high throughput. MG213 cells, MMTV-luciferase reporter, dexamethasone, overnight. activation, % at 9.1 µM. 1% of 370,000 active; in the data active means activation above about 7.8%
GalR3 antagonist – GalR3 antagonists in HEK293 cells, primary screen, cell-based, fluorescence readout; inhibition, % at 3 µM; Galanin receptor type 3 (Homo sapiens), O60755; HEK293 GalR3-CNG cAMP membrane potential fluorescence; galR3 body fused to GalR1 C-terminus; 0.44% of 360,000 active;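 active means inhibition above the screen-wide average plus 3 SD, cut at about 13% in these data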;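 further: forskolin and galanin both at EC90 stimulate the cells; cAMP rise reported by CNG channel membrane potential dye signal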
Target sequence (O60755 1-299 limits assumed): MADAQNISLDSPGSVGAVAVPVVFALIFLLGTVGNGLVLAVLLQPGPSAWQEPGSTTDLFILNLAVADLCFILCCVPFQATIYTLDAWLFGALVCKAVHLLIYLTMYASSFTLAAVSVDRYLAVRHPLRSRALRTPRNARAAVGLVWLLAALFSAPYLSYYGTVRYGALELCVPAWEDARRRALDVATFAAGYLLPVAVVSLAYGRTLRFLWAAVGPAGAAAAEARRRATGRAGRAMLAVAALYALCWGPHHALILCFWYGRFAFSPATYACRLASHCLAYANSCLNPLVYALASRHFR
HIF act – HIF pathway transcriptional activators, primary screen, cell-based, U2OS HRE-luciferase, luminescence. U2OS HRE-luciferase reporter; normalized: DMSO 0%, desferrioxamine 100%. activation, % at 7.5 µM (by protocol). 0.32% of 300,000 active. AID 1910, 2009;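 active means mean activation of at least 10% of the iron chelator positive control signal, with at least half of replicates also reaching 10%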
FXN GAA850 act – FXN promoter activators, primary screen, cell-based, luciferase luminescence, HEK293 lucGAA850; 0.56% of 360,000 active; activation, % at 6 µM; AID 540364, 2011; HEK293 lucGAA850 FXN promoter luciferase reporter, 24 h; percent of 10 µM SAHA response;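 active means activation above the average of all compounds screened plus 3 SD, cutoff fixed separately per campaign, cut at about 7.5% in these data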
Hsp70 act – Hsp70 transcriptional activators, primary screen, cell-based, HeLa, Hsp70 promoter luciferase, luminescence, 10 µM | activation, % at 10 µM | HeLa Hsp70 promoter luciferase reporter; scaled: vehicle 0, proteasome-inhibitor control 100% | 0.04% of 200,000 active;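 active means activation above the mean across all tested compounds plus 3 SD, cutoff set per campaign, cut at about 5.5% in these data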
GAA30 counter – GAA30 FXN promoter activators, confirmation, counter-screen for GAA850 frataxin promoter activator project, cell-based, luminescence, HEK293, lucGAA30, triplicate. shares compounds with FXN GAA850 act. HEK293 lucGAA30 FXN promoter luciferase, 24 h; DMSO = 0%, 5 µM ipriflavone = 100%. activation, % at 6 µM. 66% of 1,900 active;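 active means mean activation above the mean of solvent-only control wells plus 3 SD, cut at about 22% in these data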;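 further: counterscreen of GAA850 promoter hits where activity marks nonselective or luminescence artifacts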
GAA850 confirm – FXN GAA850 promoter activators in reporter cells, confirmation, cell-based, luminescence, HEK293 lucGAA850, triplicate; shares compounds with FXN GAA850 act; activation, % at 6 µM; HEK293 lucGAA850 FXN promoter luciferase reporter, 24 h; 100% = activation by SAHA; 86% of 1,900 active; AID 588351, 2011;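 active means mean activation above a set limit taken from the primary screen, cut at about 8% in these data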
Each line names hits and unclear results; the compound was inactive in the other large screens (follow-up assays come after a bar, where shown). The list is not random: actives were taken first. Their share in the collection is about 2.2%.

Cc1ccc(NC(=O)C2CCCN(c3ncccn3)C2)cc1F (stereo not given)	FXN GAA850 act 7.6 | GAA30 counter 113 | GAA850 confirm 32
CC1(Cc2ccc(C(F)(F)F)o2)C(=O)Nc2cc(-c3ccc(F)cc3F)ccc21 (stereo not given)	FXN GAA850 act 9.2 (no result: HIF act, Hsp70 act) | GAA30 counter inactive | GAA850 confirm 13
OC1CCCN(c2c3c(nc4cc(-c5cccc(F)c5)nn24)CCCC3)C1 (stereo not given)	FXN GAA850 act 14.1 | GAA30 counter 91.5 | GAA850 confirm 31.6
CNc1nc(N)c([N+](=O)[O-])c(Nc2cccc(F)c2)n1	none (no result: Hsp70 act)
CCC(O)(CC)C(=O)NN(C(=O)Nc1csc2c1CCCC2)c1ccccc1	FXN GAA850 act 9.4 | GAA30 counter inactive | GAA850 confirm inactive
CS(=O)(=O)c1ncc(Cl)c(C(=O)Nc2ccc(OC(F)F)cc2)n1	FXN GAA850 act 68 (no result: SMARCA2 act, GalR3 antagonist, Hsp70 act) | GAA30 counter inactive | GAA850 confirm inactive
Cc1nn(-c2ccccc2Cl)c(Cl)c1/C=N/Nc1cccc(C(=O)O)c1	FXN GAA850 act 7.8 | GAA30 counter 119.0 | GAA850 confirm 40.5
O=C(NCC1COc2ccccc2O1)c1ccccc1 (stereo not given)	FXN GAA850 act 7.6 | GAA30 counter 88 | GAA850 confirm 27
COc1cc(C(=O)Oc2c(CN3CCOCC3)cc(Cl)c3cccnc23)cc(OC)c1OC	FXN GAA850 act 18.1 (no result: SMARCA2 act, GalR3 antagonist) | GAA30 counter inactive | GAA850 confirm 24.5
CC(C)C[C@H]1COc2cccc(NCCO)c2S(=O)(=O)N1	none (no result: HIF act, FXN GAA850 act, Hsp70 act)
CC(C)CC(=O)c1c(O)cc(O)c2c1OC1=C(C(=O)C(C)(C)C(=O)C1(C)C)C2CC(C)C (stereo not given)	none (no result: HIF act, FXN GAA850 act, Hsp70 act)
CCN(CC)S(=O)(=O)c1cc(NC(=O)Cn2ncc(Cl)c(Cl)c2=O)ccc1C	FXN GAA850 act 12 (no result: Hsp70 act) | GAA30 counter inactive | GAA850 confirm 15
COC(=O)[C@]12C[C@H](CC(=O)N3CCN(C(=O)C4CC4)CC3)C(=O)N(CCc3ccc(OC)c(OC)c3)C1=C[C@H](C(C)(C)C)O[C@@H]2C	none (no result: GalR3 antagonist, HIF act, FXN GAA850 act, Hsp70 act)
CN(C(=O)c1ccco1)c1nnc(-c2ccc(F)cc2)s1	none (no result: Hsp70 act)
Cc1ccc(NC(=O)Cc2ccc(Cl)c(Cl)c2)cc1S(=O)(=O)N(C)C	none
COc1ccc(CNC(=O)c2ccccc2NC(=O)C2=C(C)OCCS2)cc1	none (no result: HIF act, Hsp70 act)
O=C(CNc1cccc2ccccc12)N/N=C/C(Br)=C/c1ccccc1	FXN GAA850 act 13 | GAA30 counter inactive | GAA850 confirm inactive
CSc1ccc(CC(=O)N2CCC(n3nccc3NC(=O)C3CC3)CC2)cc1	FXN GAA850 act 7.7 (no result: Hsp70 act) | GAA30 counter 96 | GAA850 confirm 32
C[C@@H]1CC=C[C@H]2[C@H]1C(=O)N(Cc1ccccc1)[C@H]2c1ccc(F)c(Br)c1	none (no result: SMARCA2 act, GalR3 antagonist, FXN GAA850 act, Hsp70 act)
COC(=O)C1=C(C)N(Cc2ccc(C(F)(F)F)cc2)C(=NCc2ccccc2)NC1c1ccc(C(F)(F)F)cc1 (stereo not given)	none (no result: HIF act, FXN GAA850 act, Hsp70 act)
O=C(Cc1noc2ccccc12)Nc1ccccn1	none
COC(=O)[C@]12C[C@H](CC(=O)N3CCC(c4ccccc4)CC3)C(=O)N(Cc3ccc(Cl)cc3Cl)C1=C[C@H](COCc1ccccc1)O[C@@H]2C	none (no result: GalR3 antagonist, HIF act, FXN GAA850 act, Hsp70 act)
COc1ccc(NC(=O)Cn2ncc(Cl)c(Cl)c2=O)cc1S(=O)(=O)N1CCOCC1	FXN GAA850 act 7.8 | GAA30 counter inactive | GAA850 confirm 16
O=C(NC1CCCC1)c1cc(-c2ccccc2O)on1	none (no result: Hsp70 act)
CC(=NNC(=S)N(Cc1ccccn1)Cc1ccccn1)c1cnccn1	FXN GAA850 act 11.9 (no result: HIF act, Hsp70 act) | GAA30 counter inactive | GAA850 confirm inactive
C/C=C/Cn1c(SCc2ccc(C)cc2)nc2c1c(=O)[nH]c(=O)n2C	FXN GAA850 act 8.7 | GAA30 counter 23 | GAA850 confirm 21
O=C(C=Cc1ccccn1)c1ccccc1	none (no result: HIF act, Hsp70 act)
CN(Cc1nccn1C)C(=O)c1cc(COc2ccc3ncccc3c2)on1	none
